# Laboratory results published in PubChem BioAssay.
# Results filed as inconclusive are left out. The source made the active and inactive calls.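 Rule for the calls, unless noted: active = aptamer binding inhibition above 30%, about 3 SD of noise from non-fluorescent compounds; inactive = inhibition at or below 30%.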
# Columns and labels:
# [1] = rapamycin-like changes in RPL19A-GFP expression – cell-based, S. cerevisiae, multiplex flow cytometry, primary screen (AID 1862; in the data active = percent of DMSO control GFP below about 86%;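 note: lower values mimic rapamycin by blocking the RPL19A rise seen in DMSO cells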); settings: S. cerevisiae RPL19A-GFP strain, flow cytometry fluorescence, 3 h; at 10 µM; stronger effect = lower value
# [2] = TOR pathway GLN3 branch reporter MEP2-GFP changes – S. cerevisiae, multiplex flow cytometry, primary screen (AID 1867;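 active = GFP response, as percent of the DMSO control, above the screen-wide mean plus 3 SD, about 139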;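 note: median GFP channel fluorescence of barcode-gated MEP2-GFP cells measured by flow cytometry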); settings: S. cerevisiae MEP2-GFP strain, 3 h, at 10 µM, stronger effect = higher value, 100% means same as DMSO wells
# [3] = TOR pathway RTG branch CIT2 reporter changes – S. cerevisiae, GFP fusion, multiplex flow cytometry, primary screen (AID 1870;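 active = percent response above a set limit, the screen-wide mean plus 3 SD, cut at about 130% in these data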;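 note: barcoded CIT2-GFP strain pooled with four other GFP strains with rapamycin as positive control; median GFP fluorescence per well over plate mean of DMSO wells so 100% = DMSO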); settings: S. cerevisiae CIT2-GFP expression, 3 h, at 10 µM, stronger effect = higher value
# [4] = TOR pathway LAP4-GFP level changes – S. cerevisiae, multiplex flow cytometry, primary screen (AID 1873;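 active = GFP signal, as percent of the solvent control, above the screen mean plus 3 SD, about 149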); settings: S. cerevisiae LAP4-GFP expression, 3 h, at 10 µM, stronger effect = higher value
# [5] = yeast AGP1-GFP level changes, GLN3 branch – cell-based, multiplex flow cytometry, S. cerevisiae, primary screen (AID 1887;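 active = GFP signal above the screen-wide mean plus 3 SD, that is over about 124.5% of the solvent control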;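 note: AGP1-GFP fusion strain of S. cerevisiae within a five-strain barcoded multiplex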); settings: 3 h, at 10 µM, stronger effect = higher value
# [6] = reduced mouse 2C T cell binding to pMHC/ICAM-1 vesicles – MLPCN validation set, flow cytometry, LFA-1/ICAM-1 modulator project, pilot screen (AID 2523;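 active = response below a set limit, under 55% cells CD8-positive and vesicle-bound, and CD8 cells' 90th-percentile brightness under 279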;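 for vesicle binding response: mean PE anti-B7-1 fluorescence of CD8+ cells relative to row control; 100% = QL9-loaded vesicles with DMSO vehicle in the same plate row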); settings: 2C mouse CD8+ T cells, at 7 µM, stronger effect = lower value; double positive events: measured here: CD8+/vesicle+ event percentage
# [7] = biological target: Integrin beta-1 (Homo sapiens) + Integrin alpha-4 (Homo sapiens) (UniProt P13612+P05556); assay: alpha4beta1 integrin LIBS antibody binding reduction – U937 cells, HUTS-21 mAb, flow cytometry, validation set, VLA-4 allosteric modulator project, pilot screen (AID 2674;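 active = inhibition above 50%, about 3 SD of the validation set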;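 note: antibody binding induced by the VLA-4 ligand LDV present at three times its Kd; 0% = LDV ligand with antibody and no compound and 100% = antibody without LDV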); settings: HUTS-21 LIBS mAb binding, at 6.7 µM, stronger effect = higher value, binding induced by LDV ligand
# [8] = calorie-restriction mimetic ROS inhibitors, yeast – validation compound set, pilot screen (AID 2706;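 active = superoxide response below 65% of plate, a cut near 3 SD across the whole screen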;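 note: yeast exposed to compound for one week at 30 degrees C before staining; 100% = mean of all compound wells on the same plate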); settings: S. cerevisiae aging, superoxide DHE fluorescence; at 10 µM, stronger effect = lower value
# [9] = biological target: Beta-adrenergic receptor kinase 1 (Homo sapiens) (UniProt P25098); assay: GRK2 binders displacing RNA aptamer, biochemical, validation, human GRK2, bead flow cytometry (AID 488806); settings: bead-bound GRK2, FAM-aptamer displacement, at 10 µM, stronger effect = higher value
# [10] = biological target: AP-2 complex subunit beta (Homo sapiens) (UniProt P63010); assay: beta-arrestin/AP2 interaction blockers – biochemical, validation set, GST-AP2 beads, flow cytometry, pilot screen (AID 504541;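 active = inhibition above 54%, about 3 SD of non-fluorescent compounds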;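 note: AP2 carries R879A mutation and is captured from E. coli lysate; bead-bound FITC arrestin peptide fluorescence measuring arrestin peptide binding to AP2; 0% = DMSO wells and 100% = excess unlabeled arrestin peptide control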); settings: FITC arrestin peptide, at 10 µM, stronger effect = higher value, AP2 beta2 appendage fragment, R879A mutant
# [11] = cytosolic pH regulators acting via V-ATPase – S. cerevisiae, pHLuorin, HTS validation (AID 504600; in the data active = response above about 15%;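 note: plate controls were DMSO for no effect and reference compound for full effect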); settings: V-ATPase proton transport, at 10 µM, stronger effect = higher value
# [12] = system: anti-desmoglein-3 scFv antibody binding to human DSG3; assay: blockers of pathogenic pemphigus antibody–desmoglein-3 binding – biochemical, validation compound set, bead-based, flow cytometry, pilot screen (AID 588368;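 active = binding below the plate cutoff, the plate median minus 3 SD, with a reading above zero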;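 note: signal is the median channel fluorescence of bead-bound GFP antibody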); settings: Protein G beads, DSG3-Fc, scFv-GFP binding, at 10 µM, stronger effect = lower value
# [13] = Nile Red efflux blockade in pump-expressing yeast – validation compound set, multiplex, phenotypic, pilot screen (AID 588506;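 active = efflux inhibition above 0.42, the validation set average plus 4 SD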;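 note: Nile Red retained in cells so higher fluorescence means more efflux inhibition; 0 = negative control wells and 1 = enniatin B 25 µM full block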); settings: S. cerevisiae pump-expressing triplex, Nile Red efflux flow cytometry; at 10 µM; stronger effect = higher value; the pumps come from Candida albicans
# [14] = biological target: ATP-binding cassette sub-family B member 6 (Homo sapiens) (UniProt Q9NP58); assay: blockers of ABCB6-driven porphyrin uptake – K562-ABCB6 cells, flow cytometry, validation set, pilot screen (AID 588550;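 active = inhibition above the screen-wide mean plus 3 SD, about 51%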;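 note: 0% = DMSO wells and 100% = benzethonium chloride 70 µM positive control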); settings: K562-ABCB6 porphyrin accumulation, 1 h, at 10 µM, stronger effect = higher value
# [15] = AML differentiation inducers, ER-HoxA9 marrow cells – cell-based, GFP/MAC1 double positive, flow cytometry, validation set, primary screen (AID 588685;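 active = differentiation response of at least 50%, scaled between solvent and reference control, from cells with both markers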;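 note: compound exposure lasts four days before antibody staining and flow analysis; 0% = DMSO wells and 100% = 5 µM fulvestrant positive control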); settings: stronger effect = higher value, normalized: vehicle 0, fulvestrant 100
# [16] = biological target: Beta-2 adrenergic receptor (Homo sapiens) (UniProt P07550); assay: agonist-induced loss of surface beta2AR – cell-based, FAP fluorogen, flow cytometry, validation set, pilot screen (AID 504459;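 active = percent response above 42, roughly 3 SD of non-fluorescent test compounds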;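 note: agonist-driven loss of surface beta2AR via internalization measured by FAP dye flow cytometry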); settings: Am2.2-beta2AR cells, at 10 µM, stronger effect = higher value
# Beta-2 adrenergic receptor (Homo sapiens), sequence (P07550 whole entry, looked up): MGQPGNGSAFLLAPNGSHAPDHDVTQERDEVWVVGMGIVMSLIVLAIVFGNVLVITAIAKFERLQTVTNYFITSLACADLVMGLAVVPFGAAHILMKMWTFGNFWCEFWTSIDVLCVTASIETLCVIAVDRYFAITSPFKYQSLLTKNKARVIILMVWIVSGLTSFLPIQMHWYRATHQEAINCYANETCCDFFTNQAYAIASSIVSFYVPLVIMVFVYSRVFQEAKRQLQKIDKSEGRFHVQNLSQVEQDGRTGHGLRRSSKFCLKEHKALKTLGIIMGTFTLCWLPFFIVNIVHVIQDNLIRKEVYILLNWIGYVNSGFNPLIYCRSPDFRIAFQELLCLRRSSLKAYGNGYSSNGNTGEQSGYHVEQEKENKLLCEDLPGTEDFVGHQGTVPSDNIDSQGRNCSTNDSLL
# Beta-adrenergic receptor kinase 1 (Homo sapiens), sequence (P25098 whole entry, looked up): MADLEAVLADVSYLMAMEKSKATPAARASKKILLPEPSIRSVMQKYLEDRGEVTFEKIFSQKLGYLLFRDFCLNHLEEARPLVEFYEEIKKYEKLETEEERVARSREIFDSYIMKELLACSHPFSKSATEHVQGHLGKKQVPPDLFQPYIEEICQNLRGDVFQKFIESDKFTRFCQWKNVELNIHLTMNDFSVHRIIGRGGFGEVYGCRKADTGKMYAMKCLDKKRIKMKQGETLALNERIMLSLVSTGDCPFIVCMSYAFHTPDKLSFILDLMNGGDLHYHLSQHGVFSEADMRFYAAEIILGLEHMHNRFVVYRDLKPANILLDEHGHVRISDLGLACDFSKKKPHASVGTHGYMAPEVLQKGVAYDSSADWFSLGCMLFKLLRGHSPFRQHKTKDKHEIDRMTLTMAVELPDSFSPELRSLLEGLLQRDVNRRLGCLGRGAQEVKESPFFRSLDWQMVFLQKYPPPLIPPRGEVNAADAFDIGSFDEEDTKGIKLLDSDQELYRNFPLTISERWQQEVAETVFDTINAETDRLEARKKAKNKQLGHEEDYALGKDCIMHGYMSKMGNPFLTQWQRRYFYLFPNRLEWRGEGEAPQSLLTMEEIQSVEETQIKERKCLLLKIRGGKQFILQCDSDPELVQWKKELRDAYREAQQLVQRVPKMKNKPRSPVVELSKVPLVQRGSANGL
# ATP-binding cassette sub-family B member 6 (Homo sapiens), sequence (Q9NP58 whole entry, looked up): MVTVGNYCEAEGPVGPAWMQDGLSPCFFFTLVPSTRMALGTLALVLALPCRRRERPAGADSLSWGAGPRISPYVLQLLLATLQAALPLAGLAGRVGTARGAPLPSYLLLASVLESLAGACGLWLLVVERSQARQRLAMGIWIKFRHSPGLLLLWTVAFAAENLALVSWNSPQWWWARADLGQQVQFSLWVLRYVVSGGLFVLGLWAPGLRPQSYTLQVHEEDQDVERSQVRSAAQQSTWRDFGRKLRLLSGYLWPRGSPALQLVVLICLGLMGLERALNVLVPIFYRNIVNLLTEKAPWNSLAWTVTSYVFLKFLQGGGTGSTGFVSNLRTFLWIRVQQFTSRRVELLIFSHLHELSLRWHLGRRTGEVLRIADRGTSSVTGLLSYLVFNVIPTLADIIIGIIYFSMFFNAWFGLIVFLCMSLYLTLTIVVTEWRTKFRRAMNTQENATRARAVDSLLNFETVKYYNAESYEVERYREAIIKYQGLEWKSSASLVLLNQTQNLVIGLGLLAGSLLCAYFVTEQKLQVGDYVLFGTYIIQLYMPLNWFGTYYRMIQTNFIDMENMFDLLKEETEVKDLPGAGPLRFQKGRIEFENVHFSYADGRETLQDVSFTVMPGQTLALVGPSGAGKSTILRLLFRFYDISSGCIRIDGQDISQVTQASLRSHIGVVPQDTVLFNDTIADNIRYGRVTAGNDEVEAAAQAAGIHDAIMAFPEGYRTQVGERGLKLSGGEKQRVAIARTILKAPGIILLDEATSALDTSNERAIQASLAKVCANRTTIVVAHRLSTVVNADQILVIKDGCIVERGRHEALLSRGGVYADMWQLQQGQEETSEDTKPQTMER
# AP-2 complex subunit beta (Homo sapiens), sequence (P63010 whole entry, looked up, the tested form may be a part, one chain of several): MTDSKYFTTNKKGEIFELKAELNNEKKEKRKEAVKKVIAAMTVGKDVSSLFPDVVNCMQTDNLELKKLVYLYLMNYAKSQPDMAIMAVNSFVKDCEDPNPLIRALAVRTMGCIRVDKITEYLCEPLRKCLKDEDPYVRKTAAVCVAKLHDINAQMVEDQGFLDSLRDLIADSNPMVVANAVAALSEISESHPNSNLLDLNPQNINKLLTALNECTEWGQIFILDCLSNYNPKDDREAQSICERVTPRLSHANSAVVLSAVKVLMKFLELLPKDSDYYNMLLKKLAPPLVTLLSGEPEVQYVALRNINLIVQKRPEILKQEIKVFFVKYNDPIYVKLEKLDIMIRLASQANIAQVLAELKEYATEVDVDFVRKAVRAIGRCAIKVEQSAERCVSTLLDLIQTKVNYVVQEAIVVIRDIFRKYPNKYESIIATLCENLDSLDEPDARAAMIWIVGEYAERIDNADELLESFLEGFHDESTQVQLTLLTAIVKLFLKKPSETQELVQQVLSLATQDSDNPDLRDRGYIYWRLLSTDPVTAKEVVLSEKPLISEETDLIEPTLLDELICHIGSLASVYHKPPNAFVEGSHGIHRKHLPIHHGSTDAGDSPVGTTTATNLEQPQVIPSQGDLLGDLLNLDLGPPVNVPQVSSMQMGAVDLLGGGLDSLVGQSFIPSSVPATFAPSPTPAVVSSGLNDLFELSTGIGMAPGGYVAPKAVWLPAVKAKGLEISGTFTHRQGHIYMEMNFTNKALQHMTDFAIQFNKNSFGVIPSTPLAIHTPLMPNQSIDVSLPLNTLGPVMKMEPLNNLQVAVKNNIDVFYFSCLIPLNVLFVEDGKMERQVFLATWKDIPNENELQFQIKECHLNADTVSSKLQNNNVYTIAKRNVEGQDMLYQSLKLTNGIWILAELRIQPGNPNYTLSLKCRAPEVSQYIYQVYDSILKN
# Integrin beta-1 (Homo sapiens) + Integrin alpha-4 (Homo sapiens), sequence (P05556 whole entry, looked up): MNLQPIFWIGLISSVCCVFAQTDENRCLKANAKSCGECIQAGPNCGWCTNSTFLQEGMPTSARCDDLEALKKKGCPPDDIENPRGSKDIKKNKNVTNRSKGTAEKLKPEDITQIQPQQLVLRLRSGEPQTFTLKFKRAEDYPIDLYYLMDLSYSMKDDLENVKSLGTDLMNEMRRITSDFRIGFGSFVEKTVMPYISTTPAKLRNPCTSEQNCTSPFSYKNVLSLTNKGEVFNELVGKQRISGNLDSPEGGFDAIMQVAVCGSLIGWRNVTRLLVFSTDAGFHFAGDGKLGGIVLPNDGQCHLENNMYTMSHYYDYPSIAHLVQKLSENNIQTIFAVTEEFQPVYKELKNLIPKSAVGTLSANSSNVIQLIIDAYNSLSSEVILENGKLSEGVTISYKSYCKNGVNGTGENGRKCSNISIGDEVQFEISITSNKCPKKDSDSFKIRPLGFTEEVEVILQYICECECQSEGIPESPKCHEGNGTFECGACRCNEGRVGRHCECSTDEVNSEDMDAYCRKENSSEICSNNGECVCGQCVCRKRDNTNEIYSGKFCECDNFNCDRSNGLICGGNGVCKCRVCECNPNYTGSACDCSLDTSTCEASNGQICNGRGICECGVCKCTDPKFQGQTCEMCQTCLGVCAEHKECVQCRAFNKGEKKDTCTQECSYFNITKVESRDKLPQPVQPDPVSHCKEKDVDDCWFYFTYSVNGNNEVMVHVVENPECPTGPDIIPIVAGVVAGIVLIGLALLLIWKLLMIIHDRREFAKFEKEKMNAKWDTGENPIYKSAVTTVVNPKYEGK
# Integrin beta-1 (Homo sapiens) + Integrin alpha-4 (Homo sapiens), sequence (P13612 whole entry, looked up): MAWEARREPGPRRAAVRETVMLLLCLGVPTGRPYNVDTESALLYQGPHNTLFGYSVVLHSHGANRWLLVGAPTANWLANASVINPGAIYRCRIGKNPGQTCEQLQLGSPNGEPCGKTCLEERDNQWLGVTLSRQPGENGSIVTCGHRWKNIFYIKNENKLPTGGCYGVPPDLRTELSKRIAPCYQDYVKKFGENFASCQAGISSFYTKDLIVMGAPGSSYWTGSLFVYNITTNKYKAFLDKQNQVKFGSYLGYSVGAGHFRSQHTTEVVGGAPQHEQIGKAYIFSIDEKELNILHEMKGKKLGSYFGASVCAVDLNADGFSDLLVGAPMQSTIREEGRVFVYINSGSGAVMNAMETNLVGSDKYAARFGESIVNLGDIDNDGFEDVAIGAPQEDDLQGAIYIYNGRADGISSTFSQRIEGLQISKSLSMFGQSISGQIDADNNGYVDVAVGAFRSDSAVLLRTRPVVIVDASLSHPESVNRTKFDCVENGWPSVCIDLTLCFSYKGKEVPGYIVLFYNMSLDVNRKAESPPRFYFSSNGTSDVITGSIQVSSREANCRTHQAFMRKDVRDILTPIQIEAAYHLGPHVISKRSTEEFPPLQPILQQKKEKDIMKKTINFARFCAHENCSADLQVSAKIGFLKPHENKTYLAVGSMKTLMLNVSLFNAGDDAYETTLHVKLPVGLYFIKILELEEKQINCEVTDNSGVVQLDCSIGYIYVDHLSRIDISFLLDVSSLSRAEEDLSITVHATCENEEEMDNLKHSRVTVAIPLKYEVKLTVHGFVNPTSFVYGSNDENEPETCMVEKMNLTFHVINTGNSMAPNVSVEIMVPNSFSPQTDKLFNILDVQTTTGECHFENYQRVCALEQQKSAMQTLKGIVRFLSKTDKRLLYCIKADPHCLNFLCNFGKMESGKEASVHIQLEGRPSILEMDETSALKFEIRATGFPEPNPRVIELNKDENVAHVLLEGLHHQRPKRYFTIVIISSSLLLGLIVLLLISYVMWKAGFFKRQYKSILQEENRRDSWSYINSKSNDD
SMILES,percent of DMSO control GFP [1],GFP response vs DMSO [2],percent response of DMSO control [3],GFP response vs DMSO [4],"GFP response, % of DMSO [5]",double positive events [6],vesicle binding response [6],inhibition [7],superoxide response (% of plate) [8],aptamer binding inhibition [9],inhibition [10],response [11],binding (% of control) [12],efflux inhibition (fraction of control) [13],inhibition [14],differentiation response [15],response [16]
O=C(/C=C/c1ccc(Cl)cc1)NCCc1ccccc1,102% (inactive),92.8% (inactive),97.9% (inactive),97.4% (inactive),97.5% (inactive),54.1%,270% (inactive),2.56% (inactive),106% (inactive),-1% (inactive),-7.53% (inactive),2.01% (inactive),98.2% (inactive),-0.09 (inactive),7% (inactive),-5.05% (inactive),–
Nc1nc2c(ncn2COC(CO)CO)c(=O)[nH]1,97.3% (inactive),106% (inactive),96.4% (inactive),125% (inactive),119% (inactive),60.3%,212% (inactive),-11.3% (inactive),106% (inactive),-6% (inactive),-16.5% (inactive),-2.35% (inactive),98% (inactive),–,5% (inactive),-10.9% (inactive),-20.9% (inactive)
COc1ccc2[nH]cc(CCNC(=O)C3CCCNC3=O)c2c1 (stereo unspecified),103% (inactive),97.9% (inactive),104% (inactive),104% (inactive),105% (inactive),57.5%,218% (inactive),-2.11% (inactive),100% (inactive),-7% (inactive),-18.5% (inactive),2.02% (inactive),103% (inactive),-0.24 (inactive),7% (inactive),6.26% (inactive),–
Nc1nc2ccc(OC(F)(F)F)cc2s1,100% (inactive),99.9% (inactive),99.3% (inactive),102% (inactive),95.1% (inactive),57.4%,21.6% (inactive),-0.31% (inactive),94.9% (inactive),4% (inactive),–,1.08% (inactive),97.2% (inactive),-0.41 (inactive),3% (inactive),2.69% (inactive),9.24% (inactive)
CCOC(=O)Nc1ccc2c(c1)N(C(=O)CCN1CCOCC1)c1ccccc1S2,107% (inactive),102% (inactive),109% (inactive),92.3% (inactive),109% (inactive),48.8%,120% (inactive),-8.64% (inactive),106% (inactive),0% (inactive),9.79% (inactive),-2.72% (inactive),97.3% (inactive),-0.43 (inactive),8% (inactive),-8.27% (inactive),–
O=C(NNC(=O)c1cccs1)c1ccco1,104% (inactive),104% (inactive),111% (inactive),111% (inactive),111% (inactive),56.8%,159% (inactive),-3.04% (inactive),95.2% (inactive),1% (inactive),-10.8% (inactive),8.92% (inactive),102% (inactive),-0.05 (inactive),16% (inactive),1.41% (inactive),–
COc1cc(Cl)cc2c1Sc1ccccc1/C2=C/CCN(C)C,97.1% (inactive),105% (inactive),94.9% (inactive),93.7% (inactive),92.6% (inactive),63.9%,1310% (inactive),-7.47% (inactive),104% (inactive),-8% (inactive),–,0.4% (inactive),110% (inactive),-0.09 (inactive),0% (inactive),-2.64% (inactive),20% (inactive)
Cc1ccccc1-c1coc2cc(O)ccc2c1=O,98.5% (inactive),96.9% (inactive),90% (inactive),116% (inactive),97.3% (inactive),60.2%,187% (inactive),-21.7% (inactive),89.2% (inactive),4% (inactive),30.2% (inactive),0.4% (inactive),99.1% (inactive),-0.05 (inactive),8% (inactive),-14.7% (inactive),–
CC(C)CN1CC(C(=O)O)CC1=O (stereo unspecified),96.1% (inactive),101% (inactive),96% (inactive),104% (inactive),102% (inactive),56%,66.5% (inactive),1.12% (inactive),102% (inactive),0% (inactive),–,-1.05% (inactive),104% (inactive),-0.57 (inactive),4% (inactive),5.73% (inactive),-5.23% (inactive)
CC(C)NC(=O)c1ccc(C(C)C)cc1,98.4% (inactive),102% (inactive),108% (inactive),118% (inactive),101% (inactive),63.6%,255% (inactive),-11.3% (inactive),109% (inactive),-2% (inactive),-5.8% (inactive),-1.44% (inactive),102% (inactive),–,13% (inactive),2.4% (inactive),0.9% (inactive)
CC(C)C[C@H](NC(=O)NC(C)C)C(=O)O,103% (inactive),105% (inactive),95.5% (inactive),95.9% (inactive),99.8% (inactive),60.1%,136% (inactive),9.63% (inactive),111% (inactive),-1% (inactive),-6.27% (inactive),-3.73% (inactive),96.8% (inactive),-0.12 (inactive),0% (inactive),-10.4% (inactive),2.78% (inactive)
O=C1OCCN1/N=C/c1ccc([N+](=O)[O-])o1,103% (inactive),103% (inactive),109% (inactive),111% (inactive),102% (inactive),48.6%,157% (inactive),3.49% (inactive),124% (inactive),-2% (inactive),3.09% (inactive),8.6% (inactive),104% (inactive),0.06 (inactive),4% (inactive),-16.4% (inactive),–
CN(C)C(=O)C12CCC(C)(c3nc4ccccc4nc31)C2(C)C (stereo unspecified),104% (inactive),101% (inactive),106% (inactive),99.4% (inactive),99.3% (inactive),62.9%,190% (inactive),0.69% (inactive),95.4% (inactive),-1% (inactive),9.98% (inactive),1.66% (inactive),103% (inactive),-0.09 (inactive),5% (inactive),1.41% (inactive),–
CCOc1cc2oc(=O)c3c(c2cc1Cl)CCC3,104% (inactive),99.9% (inactive),102% (inactive),111% (inactive),107% (inactive),51.1%,165% (inactive),-6.77% (inactive),109% (inactive),1% (inactive),-15.2% (inactive),-4.08% (inactive),103% (inactive),-0.05 (inactive),6% (inactive),-11.5% (inactive),–
COc1ccc2c(c1)[nH]c1c(=O)n(Cc3ccccn3)cnc12,97.7% (inactive),97.7% (inactive),101% (inactive),106% (inactive),96.1% (inactive),64%,1600% (inactive),-1.74% (inactive),109% (inactive),-4% (inactive),–,-2.14% (inactive),98% (inactive),-0.5 (inactive),3% (inactive),10.3% (inactive),2.42% (inactive)
CN(C)c1ccc(O)c2c1CC1CC3[C@@H](N(C)C)C(=O)C(C(N)=O)=C(O)[C@]3(O)C(=O)C1=C2O (stereo partly specified),100% (inactive),101% (inactive),97.6% (inactive),93.7% (inactive),93% (inactive),63%,162% (inactive),4.27% (inactive),99.5% (inactive),29% (inactive),6.63% (inactive),-2.16% (inactive),93.6% (inactive),–,6% (inactive),-3.11% (inactive),1.7% (inactive)
COc1ccc2c(c1)CC[C@@H]1[C@@H]2CC[C@]2(C)C(=O)CC[C@@H]12,102% (inactive),102% (inactive),98.6% (inactive),133% (inactive),104% (inactive),58.2%,122% (inactive),-7.79% (inactive),98.6% (inactive),-1% (inactive),-2.71% (inactive),109% (active),102% (inactive),–,3% (inactive),-0.18% (inactive),-15.3% (inactive)
CC(C)[N+]1(C)[C@@H]2CC[C@H]1CC(OC(=O)C(CO)c1ccccc1)C2 (stereo partly specified),101% (inactive),95.9% (inactive),102% (inactive),101% (inactive),104% (inactive),53.4%,158% (inactive),27.7% (inactive),94.6% (inactive),-2% (inactive),7.81% (inactive),2.53% (inactive),102% (inactive),-0.12 (inactive),11% (inactive),-9.89% (inactive),–
CC(C(=O)O)c1ccc(N2Cc3ccccc3C2=O)cc1 (stereo unspecified),98.4% (inactive),103% (inactive),93.9% (inactive),119% (inactive),90.4% (inactive),62.1%,2350% (inactive),-7.47% (inactive),112% (inactive),-4% (inactive),–,0.33% (inactive),107% (inactive),-0.41 (inactive),1% (inactive),-1.12% (inactive),3.47% (inactive)
CCOC(=O)C1=C(N)Oc2c(oc(CO)cc2=O)C1c1ccc(F)c(F)c1 (stereo unspecified),99.1% (inactive),101% (inactive),99.8% (inactive),94.3% (inactive),97.3% (inactive),56.7%,213% (inactive),9.09% (inactive),98% (inactive),1% (inactive),42.8% (inactive),-11.2% (inactive),104% (inactive),0.03 (inactive),2% (inactive),-18% (inactive),–
